VDR inh – vitamin D3 receptor (human) inhibition; P11473; VDR-SRC2-3 peptide fluorescence polarization, 2 h; Potency, µM, inactives show max response, negative = inhibition, usual class: inhibitors; hit rate 0.93% among 400,000; AID 504847
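Inhibition of the VDR/SRC2-3 peptide interaction is quantified by fluorescence polarization. Compounds (23 nl, pintool) incubate with the reagents for 2 hours at ambient room temperature.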
PLK1 PBD block – PLK1 (human) polo-box domain binding inhibition; P53350; Plk1 PBD binding of FITC phosphopeptide, fluorescence polarization; Potency, µM, without a hit: max response, negative = inhibition, usual class: inhibitors; hit rate 2.8% among 360,000; AID 720504; also: series mostly up to about 57 µM; nearly all actives have a fitted effect of over 65% in size
DT40 TDP1 no CPT – qHTS for Inhibitors of human tyrosyl-DNA phosphodiesterase 1 (TDP1): qHTS in cells in absence of CPT; hit rate 15% among 420,000; Potency, µM (series often up to 46.2 µM), without a hit: top-dose activity change, negative = growth inhibition, usual class: inhibitors; DT40 Tdp1-/- hTDP1 cells, no CPT, ATP luminescence, 48 h; also: nearly all actives have a fitted effect of over 55% in size
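Growth of hTDP1-complemented DT40 Tdp1-knockout cells is measured by ATP luminescence after at least 48 hr compound exposure at 37 °C, with DMSO substituting for the 20 nM CPT used in the parallel screen.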
DT40 TDP1 CPT – DT40-hTDP1 cell growth loss with CPT; hit rate 12% among 420,000; AID 686979; Potency, µM (top dose mostly 46.2 µM), for the others: top-dose activity change, negative = growth inhibition, most hits filed as inhibitors; chicken DT40 Tdp1-/-;hTDP1 cells + 20 nM CPT, ATP luminescence, 48 h; also: nearly all actives have a fitted effect of over 55% in size
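Chicken DT40 Tdp1-/- cells stably complemented with human TDP1 were seeded at 400 cells/well in medium containing 20 nM camptothecin, exposed to pin-transferred compounds, and grown at 37 °C for at least 48 hr. Viability was read as ATP luminescence.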
TDP1 block – inhibitors of human tyrosyl-DNA phosphodiesterase TDP1. Q9NUW8. recombinant TDP1, AlphaScreen DNA substrate cleavage. Potency, µM (top dose mostly 130 µM), inactives show top-dose activity change, negative = inhibition, usual class: inhibitors. hit rate 0.28% among 350,000; also: nearly all actives have a fitted effect of over 40% in size
Target sequence (Q9NUW8 whole entry, looked up): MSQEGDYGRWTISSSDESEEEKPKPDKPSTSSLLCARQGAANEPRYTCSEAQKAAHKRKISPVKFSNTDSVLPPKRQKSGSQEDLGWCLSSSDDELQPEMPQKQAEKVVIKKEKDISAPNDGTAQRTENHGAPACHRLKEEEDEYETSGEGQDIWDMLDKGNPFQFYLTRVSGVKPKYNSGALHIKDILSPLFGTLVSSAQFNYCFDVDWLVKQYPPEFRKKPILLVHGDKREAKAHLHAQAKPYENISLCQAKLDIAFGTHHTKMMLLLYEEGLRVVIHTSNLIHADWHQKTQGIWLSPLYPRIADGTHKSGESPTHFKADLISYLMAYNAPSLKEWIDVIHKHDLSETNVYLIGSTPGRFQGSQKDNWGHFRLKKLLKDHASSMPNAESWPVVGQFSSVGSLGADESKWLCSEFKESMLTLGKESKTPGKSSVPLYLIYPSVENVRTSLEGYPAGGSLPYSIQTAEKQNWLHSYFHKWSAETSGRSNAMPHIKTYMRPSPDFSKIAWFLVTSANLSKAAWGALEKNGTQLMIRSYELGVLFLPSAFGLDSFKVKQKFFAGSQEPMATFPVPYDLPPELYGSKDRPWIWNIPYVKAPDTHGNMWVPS
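Recombinant E. coli-expressed Tdp1 (1 nM) preincubated with compound 15 min at RT, then 5'-biotin/3'-phosphotyrosine-FITC DNA substrate (15 nM) added for 5 min. AlphaScreen beads (10 ug/ml) added, 10 min RT; tyrosine-FITC cleavage read as signal loss.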
KAT2A inh – inhibitors of human GCN5L2 histone acetyltransferase; hit rate 0.21% among 390,000; Q92830; Potency, µM (titrated, usually from 58.9 µM), without a hit: at the highest dose activity change, negative = inhibition, most hits filed as inhibitors; GCN5L2 HAT assay, ThioGlo1 CoA-SH fluorescence
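Compounds, pin-transferred from DMSO stocks, meet 20nM GCN5L2 for 15 min before the reaction begins with H3(1-25) peptide (75uM) and acetyl-CoA (70uM). Thiol-reactive ThioGlo1 reports CoA release over 20 min at room temperature.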
The depositor's hits bear a star; u = inconclusive; x = no result given; ! = not active in a repeat; [ ] = remark or other dose. Rows were chosen to be rich in hits. Some 18% of all compounds tested hit in one or more screens of this group. Calls follow the shape of the dose curve; as a rule, active = well fitted curve in the direction sought with a large enough effect; inconclusive = small, poorly fitted or top-dose-only effect, or another doubt; inactive = no such curve, though single readings can be large; an effect the other way counts as inactive or inconclusive. % is scaled to controls: 0 for no effect and ±100 for the full control effect; potency is read from the fitted curve at half-maximal effect.

SMILES	VDR inh	PLK1 PBD block	DT40 TDP1 no CPT	DT40 TDP1 CPT	TDP1 block	KAT2A inh
O=C(NCCCNc1ccc(C(F)(F)F)cc1[N+](=O)[O-])c1ccc(F)cc1	-24%	8%	23µM*	16µM*	5%	-3%
CC(=O)Nc1ccc(S(=O)(=O)Nc2nc3ccccc3nc2Nc2ccc(O)c(C(=O)O)c2)cc1	-9%	-20%	7%	16%	0%	-12%
CCCCC1CCc2[nH]nc(C(=O)O)c2C1 (stereo not given)	-13%	-17%	-7%	-1%	-3%	-2%
COC(=O)[C@H](Cc1ccccc1)NC(=O)NCCc1ccc(OC)cc1	13%	2%	-7%	6%	x	1%
O=C(CSc1nnc2c(n1)[nH]c1ccccc12)Nc1cccc(S(=O)(=O)N2CCOCC2)c1	0%	-25%	u	15µM*	x	-2%
O=C(/C=C/c1ccccc1Cl)NCc1ccco1	7%	-11%	u	-12%	6%	-1%
CC(=O)N(C)c1nc(N)n(-c2ccccc2)n1	-4%	u	-1%	-12%	4%	-8%
COc1ccc(OC)c(C2=NS(=O)(=O)N(C)C(C(=O)Nc3ccc(F)cc3F)=C2)c1	u	30µM*	7.3µM*	16µM*	5%	-9%
Cc1ccc(C)c(N2CCN(C(=O)c3cc4c(=O)n(Cc5ccccc5)ccc4nc3C)CC2)c1	4%	x	23µM*	16µM*	6%	3%
Cc1cc(C)cc(SCc2noc(C(=O)NCc3ccccc3)c2C(=O)NCc2ccccc2)c1	-4%	-4%	u	u	-11%	17%
CC(C)(C)C(=O)Nc1cccc(C(=O)OCc2cc(=O)n3nc(C4CC4)sc3n2)c1	-1%	x	18µM*	u	-1%	24%
C[C@H](CO)N1C[C@H](C)[C@H](CN(C)Cc2cccc(O)c2)OCc2ccccc2-c2c(n(C)c3ccccc23)C1=O	x	-10%	u	u	x	x
CCN=C1S/C(=C\c2ccc(O)c(OCC)c2)C(=O)N1CC	7%	14%	21µM*	26µM*	-10%	-10%
CCO[C@@H]1OC(C(=O)N2CCN(Cc3ccccc3)CC2)=C[C@H](C)[C@H]1CCCO	-8%	-4%	-12%	-8%	3%	-21%
COc1cc(C2c3c(oc4ccccc4c3=O)C(=O)N2Cc2ccco2)ccc1O (stereo not given)	12%	-7%	-28%	-5%	4%	-12%
COC(=O)c1ccc(CC(=O)c2ccc(O)cc2O)o1	7%	5%	u	u	6%	-5%
C[C@@H](CN1CC(=O)NC(=O)C1)N1CC(=O)NC(=O)C1	x	x	u	-8%	x	x
COc1ccc(OC)c(-c2csc(NC(=O)Cc3ccccc3OC)n2)c1	-1%	-10%	u	-18%	4%[0.0935 µM]	-5%
N#Cc1ccc(-c2nc3ccc(Br)cn3c2Cc2ccccc2)cc1	x	-4%	9.2µM*	12µM*	x	x
CC(C)C[C@H](NC(=O)c1nc[nH]c1C(=O)N[C@@H](CC(C)C)C(=O)OC(C)(C)C)C(=O)OC(C)(C)C	4%	-14%	u	23µM*	9%	3%
CCC(=O)NC(=S)Nc1cccc(NC(=O)c2ccccc2Cl)c1	-6%	27µM*	u	-29%	2%	-3%
O=C(Cc1cccc(C(F)(F)F)c1)Nc1cccc(S(=O)(=O)N2CCCC2)c1	-5%	9%	u	16µM*	1%	u
Cc1ccc(-c2c(C(=O)N3CCN(c4cc(Cl)ccc4C)CC3)oc(=O)c3ccccc23)cc1	-8%	x	u	u	5%	-2%
CC1CCC(=C(C#N)c2nc(-c3cc4ccccc4oc3=O)cs2)CC1 (stereo not given)	-20%	27µM*	21µM*	u	0%	-12%
O=[N+]([O-])c1cccc(-c2nc(NCc3ccccc3)c3ccccc3n2)c1	-12%	-10%	u	u	3%	-18%
SMILES	VDR inh	PLK1 PBD block	DT40 TDP1 no CPT	DT40 TDP1 CPT	TDP1 block	KAT2A inh
CC1CCN(c2nc(-c3cccnc3)nc3scc(-c4ccccc4)c23)CC1	18%	1%	-17%	u	-2%	1%
CC(C)(C)c1cc(NC(=O)C2(C)CCN2C(=O)C2(c3ccccc3)CCCC2)no1 (stereo not given)	x	3%	15µM*	15µM*	x	x
Cc1nc2ccn(Cc3ccco3)c(=O)c2cc1C(=O)N1CCN(c2ccccc2)CC1	10%	x	-21%	5%	-1%	-15%
CC(C)c1ccc(NC(=O)CCNS(=O)(=O)c2cc(Br)cnc2N)cc1	11%	2%	u	16µM*	3%	-3%
C=CCN(CC=C)Cc1nc(N)nc(Nc2ccccc2C)n1	19%	0%	0%	-1%	8%	1%
Cc1cc(C(=O)NCc2cc(C)n(C)n2)sc1-c1ccccc1	9%	-9%	21µM*	13µM*	9%	-10%
O=C(NN=Cc1c(O)ccc2ccccc12)c1ccc2c(c1)OCO2	-9%	-15%	2.6µM*	5.8µM*	-6%	-7%
O=C1NC(=S)N/C1=C/c1ccc2c(c1)OCO2	-10%	7%	5.8µM*	u	x	3%
CCCCc1ccc(NC(=S)NCc2ccccc2OC)cc1	19%	-1%	-1%	9%	3%	-1%
Cc1cc(S(=O)(=O)N2CCN(CC(=O)N(C)Cc3ccccc3)CC2)ccc1Br	-20%	0%	15µM*	u	2%	-7%
O=C(NCCc1c[nH]c2ccccc12)c1ccccc1O	2%	x	x	x	15%	-6%
CC(NC(=O)c1cc(S(=O)(=O)N(C)C)ccc1Cl)C1CC2CCC1C2 (stereo not given)	-1%	-1%	9.2µM*	16µM*	1%	1%
CCN(CC(=O)Nc1ccc2c(c1)OCCO2)S(=O)(=O)c1ccc(F)cc1	-1%	-14%	-13%	-1%	10%	3%
Cc1cccc(CNC(=O)c2ccc3nc(Cc4ccccc4)oc3c2)c1	6%	x	23µM*	21µM*	3%	-1%
COc1ccc(CCNC(=O)c2ccc(CS(=O)(=O)c3ccc(C)cc3)o2)cc1OC	-22%	-5%	15µM*!	u	0%	-2%
CCCCC/C=C\C[C@@H](O)/C=C/C=C/C=C\[C@@H](O)CCCC(=O)O	u	x	-4%[0.628 µM]	-4%[0.628 µM]	5%	5%

Screens from PubChem BioAssay.
